From PubChem BioAssay (NCI)
Several values for one entry are separate records, joined by “and”; a condition that tells them apart may be missing. Equal values may be shown once. This is part of a sample that, as a whole, favours compounds with a hit. Of some 79,000 tested, about 15% had one in any assay. Values without a mark were called inactive. Activity calls are given as the source filed them. No stated cut-off is given here; in the data, active means growth inhibition above about 70%; inactive means the rest.

Columns and labels:
[1] = NCI Yeast Anticancer Drug Screen. Data for the rad50 strain (AID 155);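 further: 0% = growth of vehicle-only cultures of the same strain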; conditions: S. cerevisiae rad50 strain growth inhibition; at 50.0 µM; stronger effect = higher value
How it was run: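 A DNA repair-deficient yeast mutant serves as the test organism; compound-induced growth inhibition is calculated against vehicle-treated cells.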

[2] = NCI Yeast Anticancer Drug Screen. Data for the mec2-1 strain (AID 157); conditions: S. cerevisiae mec2-1 strain, at 50.0 µM, stronger effect = higher value
How it was run: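 Test agents were screened against the mec2-1 yeast strain, with defined DNA repair or cell cycle alteration. Growth was scored as inhibition against vehicle-only controls.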

[3] = NCI Yeast Anticancer Drug Screen. Data for the sgs1 mgt1 strain (AID 161);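 further: 0% = growth of cultures given vehicle only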; conditions: S. cerevisiae sgs1 mgt1 strain, at 50.0 µM, stronger effect = higher value
How it was run: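 Mutant yeast exposed to compound; growth scored against vehicle-only wells.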

[4] = NCI Yeast Anticancer Drug Screen. Data for the cln2 rad14 strain (AID 165);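 further: 0% = growth equal to vehicle treated cultures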; conditions: S. cerevisiae cln2 rad14 strain, at 50.0 µM, stronger effect = higher value
How it was run: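 Growth of compound-exposed yeast (cln2 rad14 genotype) measured and expressed as inhibition relative to vehicle.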

[5] = NCI Yeast Anticancer Drug Screen. Data for the bub3 strain (AID 167); conditions: S. cerevisiae bub3 mutant strain, at 50.0 µM, stronger effect = higher value
How it was run: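 Inhibition values come from growth of compound-treated mutant yeast normalised to vehicle-treated controls.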

[6] = NCI Yeast Anticancer Drug Screen. Data for the mlh1 rad18 strain (AID 175); conditions: S. cerevisiae mlh1 rad18 strain growth inhibition; at 50.0 µM; stronger effect = higher value
How it was run: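 In this whole-cell yeast screen, a strain with altered DNA damage repair is challenged with compound, and its growth is measured against matched vehicle-treated controls.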

COC(=O)C1=C(C)N2[C@H](C(=O)O)CO[C@@]2(C)[C@H](C(=O)OC)[C@H]1c1cccc([N+](=O)[O-])c1
growth inhibition [1]: 26.6%
growth inhibition [2]: -8.35%
growth inhibition [3]: 21.4%
growth inhibition [4]: 4.25%
growth inhibition [5]: 25.6%
growth inhibition [6]: 22.7%

CN(N=O)C(=O)NC1CCCCC1
growth inhibition [1]: -18.6%
growth inhibition [2]: -0.25%
growth inhibition [3]: -1.25%
growth inhibition [4]: -4.45%
growth inhibition [5]: -1.95%
growth inhibition [6]: 13.8%

C=C(C)C1C2CC3(C)C4(CO4)C4OC4C3(O)C1C(=O)O2 (stereo not drawn)
growth inhibition [1]: 13.3%
growth inhibition [2]: -16.4%
growth inhibition [3]: 14.8%
growth inhibition [4]: 4.2%
growth inhibition [5]: 5.35%
growth inhibition [6]: -47.2%

COC1OC(CN=[N+]=[N-])C2OC12 (stereo not drawn)
growth inhibition [1]: 5.4%
growth inhibition [2]: -0.3%
growth inhibition [3]: -3.2%
growth inhibition [4]: 3.9%
growth inhibition [5]: 0.6%
growth inhibition [6]: 7.95%

OCC[N+]12CN3CN(CN(C3)C1)C2
growth inhibition [1]: 21.9%
growth inhibition [2]: 6.3%
growth inhibition [3]: 20.1%
growth inhibition [4]: 16.9%
growth inhibition [5]: 4.55%
growth inhibition [6]: 15.7%

NNC(=O)c1ccc(O)cc1
growth inhibition [1]: 1.15%
growth inhibition [2]: -2.65%
growth inhibition [3]: -13.3%
growth inhibition [4]: -17.4%
growth inhibition [5]: -0.05%
growth inhibition [6]: 18.2%

NC1=C(N2CC2)C(=O)C(N)=C(N2CC2)C1=O
growth inhibition [1]: 9.1%
growth inhibition [2]: -21.4%
growth inhibition [3]: -8.4%
growth inhibition [4]: 7.9%
growth inhibition [5]: -25.6%
growth inhibition [6]: -12.7%

CN1C2CCC1CC(=O)C2
growth inhibition [1]: -14.6%
growth inhibition [2]: -48.2%
growth inhibition [3]: -32.6%
growth inhibition [4]: -8.35%
growth inhibition [5]: -29.9%
growth inhibition [6]: -27.4%

CC(Br)C(=O)NC(C)C(=O)O (stereo not drawn)
growth inhibition [1]: -19.6% and -15.2%
growth inhibition [2]: -16.6% and -19.9%
growth inhibition [3]: -12.4%
growth inhibition [4]: 5.75%
growth inhibition [5]: -17.6%
growth inhibition [6]: -28.6% and -21.2%

O=[P+](O)O[P+](=O)O.O=[P+](O)O[P+](=O)O.O=[P+](O)O[P+](=O)O.O=[P+](O)O[P+](=O)O.[Cl][Pt].[Cl][Pt]
growth inhibition [1]: -2.05%
growth inhibition [2]: 27.8%
growth inhibition [3]: 26.2%
growth inhibition [4]: -32.5%
growth inhibition [5]: 18.1%
growth inhibition [6]: 12.9%

CC(C)(C)N1OC1C(Cl)(Cl)Cl (stereo not drawn)
growth inhibition [1]: -20.6%
growth inhibition [2]: -9.55%
growth inhibition [3]: -23%
growth inhibition [4]: -18.3%
growth inhibition [5]: -4.95%
growth inhibition [6]: 10.4%

O=[As](O)(O)Cc1cccc(F)c1
growth inhibition [1]: -3.8%
growth inhibition [2]: -7.8%
growth inhibition [3]: -6.65%
growth inhibition [4]: -46.5%
growth inhibition [5]: 2.1%
growth inhibition [6]: -8.35%

O=C(CC(=O)C(F)(F)F)c1ccco1
growth inhibition [1]: 34%
growth inhibition [2]: -25.9%
growth inhibition [3]: -19.1%
growth inhibition [4]: -49.8%
growth inhibition [5]: -16.5%
growth inhibition [6]: -8.45%

Cc1cc(C=C2C(=O)NC(=S)NC2=O)c(C)n1-c1ccccc1
growth inhibition [1]: 14.3%
growth inhibition [2]: -4.6%
growth inhibition [3]: 17.7%
growth inhibition [4]: -43.3%
growth inhibition [5]: 8.6%
growth inhibition [6]: 5.15%

CCCN(CCC)CC(O)c1ccc2c3c(cccc13)CC2 (stereo not drawn)
growth inhibition [1]: 21.9%
growth inhibition [2]: -5.9%
growth inhibition [3]: 19.2%
growth inhibition [4]: -10.1%
growth inhibition [5]: -4.6%
growth inhibition [6]: 16.4%

[Se]=[Nb]=[Se]
growth inhibition [1]: -5.8%
growth inhibition [2]: -6.55%
growth inhibition [3]: -18.3%
growth inhibition [4]: -5.1%
growth inhibition [5]: -27.1%
growth inhibition [6]: -28.5%

CCCCN(CCCC)CC(O)c1ccc(Cl)c(Cl)c1 (stereo not drawn)
growth inhibition [1]: -1.5%
growth inhibition [2]: -21.3%
growth inhibition [3]: 28.9%
growth inhibition [4]: 41.3%
growth inhibition [5]: 18%
growth inhibition [6]: 7.75%

CCOC(=O)/C(=C\c1cccc(F)c1)[Se]c1ccccc1
growth inhibition [1]: 29.4%
growth inhibition [2]: 7.15%
growth inhibition [3]: 21.9%
growth inhibition [4]: 8.3%
growth inhibition [5]: 46.8%
growth inhibition [6]: 36.6%

CC(C)(C)c1cc(C#N)cc(Br)c1OP(=O)(Oc1c(Br)cc(C#N)cc1C(C)(C)C)c1ccccc1
growth inhibition [1]: -9.6%
growth inhibition [2]: -7.5%
growth inhibition [3]: -28.8%
growth inhibition [4]: -3%
growth inhibition [5]: -24%
growth inhibition [6]: -17.6%

O=C1C=CC=C[C@@H]2C(C3OCCO3)CC[C@H]12.[C-]#[O+].[C-]#[O+].[C-]#[O+].[Fe] (stereo partly drawn)
growth inhibition [1]: 4.3%
growth inhibition [2]: 14.8%
growth inhibition [3]: -7.3%
growth inhibition [4]: 23.1%
growth inhibition [5]: 7.5%
growth inhibition [6]: 4.75%

COP1(=S)OCC(C(C)(C)C)CO1 (stereo not drawn)
growth inhibition [1]: 7.1%
growth inhibition [2]: 1.2%
growth inhibition [3]: -2.1%
growth inhibition [4]: -14.4%
growth inhibition [5]: 25.9%
growth inhibition [6]: -3.55%

CC(C)CC(NC=O)C(=O)NC(Cc1ccccc1)NC(=O)CNC(=O)C(C)NC(=O)C(N)Cc1ccc(O)cc1 (stereo not drawn)
growth inhibition [1]: -17.3%
growth inhibition [2]: -9.9%
growth inhibition [3]: -0.9%
growth inhibition [4]: 15.4%
growth inhibition [5]: -5.15%
growth inhibition [6]: -6.45%

CCOP(=O)(CCC[N+](=O)[O-])OCC
growth inhibition [1]: -12.1%
growth inhibition [2]: -11.9%
growth inhibition [3]: -18.7%
growth inhibition [4]: -15.8%
growth inhibition [5]: 1.35%
growth inhibition [6]: -7.65%

COC(=O)[C@H]1[C@@H](O)[C@@]2(O)c3c(OC)cc(OC)cc3O[C@@]2(c2ccc3c(c2)OCO3)[C@@H]1c1ccccc1
growth inhibition [1]: 89% (active)
growth inhibition [2]: 92.5% (active)
growth inhibition [3]: 91% (active)
growth inhibition [4]: 90.2% (active)
growth inhibition [5]: 88.2% (active)
growth inhibition [6]: 92.2% (active)

CC(N)C(=O)O (stereo not drawn)
growth inhibition [1]: 17.9% and -7.45%
growth inhibition [2]: -43.1% and -5.4%
growth inhibition [3]: 8.7% and -25.4%
growth inhibition [4]: 5.8% and 12.2%
growth inhibition [5]: 7.65% and -26.8%
growth inhibition [6]: 8.2% and -9.2%

[Cl][Tl]
growth inhibition [1]: -4.7%
growth inhibition [2]: 5.2%
growth inhibition [3]: 9.5%
growth inhibition [4]: -11.3%
growth inhibition [5]: -41%
growth inhibition [6]: -37.5%

NCC1OC(OC2C(CO)OC(OC3C(O)C(N)CC(N)C3OC3OC(CN)C(O)C(O)C3N)C2O)C(N)C(O)C1O (stereo not drawn)
growth inhibition [1]: 6.1%
growth inhibition [2]: 2.3%
growth inhibition [3]: 10.3%
growth inhibition [4]: 3%
growth inhibition [5]: 15.4%
growth inhibition [6]: 6.8%

COP(=O)(OC)C(=O)c1ccc(C)cc1
growth inhibition [1]: 14.7%
growth inhibition [2]: -6.05%
growth inhibition [3]: 1.55%
growth inhibition [4]: -36.8%
growth inhibition [5]: 15.9%
growth inhibition [6]: -7%

c1ccc2c(c1)[Se]c1ccccc1[Se]2
growth inhibition [1]: -14.2%
growth inhibition [2]: -22.8%
growth inhibition [3]: 0.65%
growth inhibition [4]: 8.55%
growth inhibition [5]: 23.1%
growth inhibition [6]: -7.45%

O/N=C1\CN2CCC1CC2
growth inhibition [1]: 15.9%
growth inhibition [2]: 13.2%
growth inhibition [3]: 1.7%
growth inhibition [4]: 15.4%
growth inhibition [5]: 10.4%
growth inhibition [6]: 20.3%

Nc1ccccc1C(=O)O
growth inhibition [1]: 15.3%
growth inhibition [2]: 18.4%
growth inhibition [3]: 0.7%
growth inhibition [4]: 8.6%
growth inhibition [5]: 18.4%
growth inhibition [6]: 3.8%

O=C1[C@@H]2[C@H](C(=O)N1c1ccccc1)[C@H]1CC[C@H]2N1C(=O)c1ccccc1
growth inhibition [1]: 18.9%
growth inhibition [2]: 17.4%
growth inhibition [3]: 2.2%
growth inhibition [4]: 2.75%
growth inhibition [5]: 13.2%
growth inhibition [6]: 6.5%

NC1=C(c2nc(-c3ccccc3)cs2)C(c2ccco2)c2c(c3ccccc3oc2=O)O1 (stereo not drawn)
growth inhibition [1]: -4.7%
growth inhibition [2]: 5.05%
growth inhibition [3]: 23.8%
growth inhibition [4]: 13.2%
growth inhibition [5]: 6.35%
growth inhibition [6]: 12.9%

c1ccc2c(c1)sc1sc3ccccc3[n+]12
growth inhibition [1]: 5.05%
growth inhibition [2]: -5.65%
growth inhibition [3]: 1.8%
growth inhibition [4]: 3%
growth inhibition [5]: 3.2%
growth inhibition [6]: -23.4%

O=C(COc1ccc(Cl)c(Cl)c1)Nc1ccc[n+](Cc2ccc(Cl)c(S(=O)(=O)F)c2)c1
growth inhibition [1]: 98.2% (active)
growth inhibition [2]: 90.7% (active)
growth inhibition [3]: 95.3% (active)
growth inhibition [4]: 79.3% (active)
growth inhibition [5]: 78.2% (active)
growth inhibition [6]: 98.5% (active)

CCOC(CP(=O)(OCC)OCC)OCC
growth inhibition [1]: -13.2% and 8.45%
growth inhibition [2]: -26.2% and -14.3%
growth inhibition [3]: -16.2% and 4.65%
growth inhibition [4]: 16.2% and 15.7%
growth inhibition [5]: 3.65% and 6.5%
growth inhibition [6]: -25.4% and 14.4%

O=C(O)C(C(=O)O)P(=S)(S)c1ccccc1 (stereo not drawn)
growth inhibition [1]: -2.1%
growth inhibition [2]: 8.6%
growth inhibition [3]: -2.75%
growth inhibition [4]: 1.15%
growth inhibition [5]: 35.3%
growth inhibition [6]: 14.5%

CN1C(=O)N(C)P1(Cl)(Cl)Cl
growth inhibition [1]: 18.6%
growth inhibition [2]: -6.15%
growth inhibition [3]: 3.15%
growth inhibition [4]: -36.6%
growth inhibition [5]: 0.2%
growth inhibition [6]: -14.9%
